# Assay results published in the supplement of paper PMC8728848.
# This excerpt belongs to a sample that is enriched for the strongest signals.
# Tests used:
# Assay in all cases: glycan array binding signal (z-score within array); higher = stronger binding
# Settings in all cases: glycan notation: IUPAC condensed, linker removed
# Fuc(a1-2)Gal(b1-3)GalNAc = molecular target: Fuc(a1-2)Gal(b1-3)GalNAc
# How it was run: (§1)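 Columns mapping to the same glycan were averaged after glycan names were converted to IUPAC-condensed notation. The data come from 3228 arrays in the Consortium for Functional Glycomics database, limited to those with an available protein sequence. Binding is reported as a within-array Z-score averaged across arrays of one protein sequence and across linkers.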
# Fuc(a1-2)Gal(b1-4)Glc6S = molecular target: Fuc(a1-2)Gal(b1-4)Glc6S
# How it was run: as §1
# Fuc(a1-2)Gal(b1-4)GlcNAc = molecular target: Fuc(a1-2)Gal(b1-4)GlcNAc
# How it was run: as §1
# [1] = molecular target: Fuc(a1-2)Gal(b1-4)GlcNAc(b1-2)Man(a1-3)[Fuc(a1-2)Gal(b1-4)GlcNAc(b1-2)Man(a1-6)]Man(b1-4)GlcNAc(b1-4)GlcNAc
# How it was run: as §1
# [2] = molecular target: Fuc(a1-2)Gal(b1-4)GlcNAc(b1-3)Gal(b1-4)GlcNAc
# How it was run: as §1
# [3] = molecular target: Fuc(a1-2)Gal(b1-4)GlcNAc(b1-3)Gal(b1-4)GlcNAc(b1-3)Gal(b1-4)GlcNAc
# How it was run: as §1
# [4] = molecular target: Fuc(a1-2)Gal(b1-4)GlcNAc(b1-3)[Fuc(a1-2)Gal(b1-4)GlcNAc(b1-6)]GalNAc
# How it was run: as §1
# [5] = molecular target: Fuc(a1-2)Gal(b1-4)GlcNAc6S
# How it was run: as §1
# [6] = molecular target: Fuc(a1-2)Gal(b1-4)[Fuc(a1-3)]GlcNAc
# How it was run: as §1
# [7] = molecular target: Fuc(a1-2)Gal6S(b1-4)Glc6S
# How it was run: as §1
# [8] = molecular target: Fuc(a1-2)[Gal(a1-3)]Gal(b1-3)GlcNAc(b1-2)Man(a1-3)[Fuc(a1-2)[Gal(a1-3)]Gal(b1-3)GlcNAc(b1-2)Man(a1-6)]Man(b1-4)GlcNAc(b1-4)GlcNAc
# How it was run: as §1
# [9] = molecular target: Fuc(a1-2)[Gal(a1-3)]Gal(b1-4)GlcNAc(b1-2)Man(a1-3)[Fuc(a1-2)[Gal(a1-3)]Gal(b1-4)GlcNAc(b1-2)Man(a1-6)]Man(b1-4)GlcNAc(b1-4)[Fuc(a1-6)]GlcNAc
# How it was run: as §1
# [10] = molecular target: Fuc(a1-2)[Gal(a1-3)]Gal(b1-4)[Fuc(a1-3)]Glc
# How it was run: as §1
# [11] = molecular target: Fuc(a1-2)[Gal(a1-3)]Gal(b1-4)[Fuc(a1-3)]GlcNAc(b1-3)GalNAc
# How it was run: as §1
# [12] = molecular target: Fuc(a1-2)[GalNAc(a1-3)]Gal
# How it was run: as §1
# Fuc(a1-3)GlcNAc = molecular target: Fuc(a1-3)GlcNAc
# How it was run: as §1
# [13] = molecular target: Fuc(a1-3)[Gal(b1-4)]GlcNAc(b1-4)Gal(b1-4)[Fuc(a1-3)]GlcNAc(b1-4)Gal(b1-4)[Fuc(a1-3)]GlcNAc
# How it was run: as §1
# [14] = molecular target: Gal(a1-3)Gal(b1-4)GlcNAc(b1-3)GalNAc
# How it was run: as §1
# [15] = molecular target: Gal(a1-3)Gal(b1-4)[Fuc(a1-3)]GlcNAc(b1-2)Man(a1-3)[Gal(a1-3)Gal(b1-4)[Fuc(a1-3)]GlcNAc(b1-2)Man(a1-6)]Man(b1-4)GlcNAc(b1-4)GlcNAc
# How it was run: as §1
# Gal(a1-6)Glc = molecular target: Gal(a1-6)Glc
# How it was run: as §1
# Gal(b1-3)GalNAc = molecular target: Gal(b1-3)GalNAc
# How it was run: as §1
# [16] = molecular target: Gal(b1-3)GlcNAc(b1-3)Gal(b1-4)Glc
# How it was run: as §1
# [17] = molecular target: Gal(b1-3)[Fuc(a1-4)]GlcNAc(b1-3)Gal(b1-4)[Fuc(a1-3)]GlcNAc
# How it was run: as §1
# [18] = molecular target: Gal(b1-4)GlcNAc(b1-2)Man(a1-3)[Gal(b1-4)GlcNAc(b1-2)Man(a1-6)]Man(b1-4)GlcNAc(b1-4)[Fuc(a1-6)]GlcNAc
# How it was run: as §1
# [19] = molecular target: Gal(b1-4)GlcNAc(b1-2)[Gal(b1-4)GlcNAc(b1-4)]Man(a1-3)[GlcNAc(b1-4)][Gal(b1-4)GlcNAc(b1-2)[Gal(b1-4)GlcNAc(b1-6)]Man(a1-6)]Man(b1-4)GlcNAc(b1-4)GlcNAc
# How it was run: as §1
# [20] = molecular target: Gal(b1-4)GlcNAc(b1-2)[Gal(b1-4)GlcNAc(b1-6)]Man(a1-6)[Gal(b1-4)GlcNAc(b1-2)Man(a1-3)]Man(b1-4)GlcNAc(b1-4)GlcNAc
# How it was run: as §1
# [21] = molecular target: Gal(b1-4)GlcNAc(b1-2)[Gal(b1-4)GlcNAc(b1-6)]Man(a1-6)[GlcNAc(b1-4)][Gal(b1-4)GlcNAc(b1-2)Man(a1-3)]Man(b1-4)GlcNAc(b1-4)GlcNAc
# How it was run: as §1
# [22] = molecular target: Gal(b1-4)GlcNAc(b1-3)Gal(b1-3)GlcNAc
# How it was run: as §1
# [23] = molecular target: Gal(b1-4)GlcNAc(b1-3)GalNAc
# How it was run: as §1
# Gal4S(b1-4)GlcNAc = molecular target: Gal4S(b1-4)GlcNAc
# How it was run: as §1
# [24] = molecular target: GalNAc(a1-3)GalNAc(b1-3)Gal(a1-4)Gal(b1-4)GlcNAc
# How it was run: as §1
# [25] = molecular target: GalNAc(b1-3)Gal(a1-6)Gal(b1-4)Glc
# How it was run: as §1
# [26] = molecular target: GlcNAc(a1-6)Gal(b1-4)GlcNAc
# How it was run: as §1
# Kdn(a2-3)Gal(b1-4)GlcNAc = molecular target: Kdn(a2-3)Gal(b1-4)GlcNAc
# How it was run: as §1
# [27] = molecular target: Neu5Ac(a2-3)Gal(b1-4)[Fuc(a1-3)]GlcNAc(b1-3)Gal
# How it was run: as §1
# [28] = molecular target: Neu5Ac(a2-3)Gal(b1-4)[Fuc(a1-3)]GlcNAc(b1-3)Gal(b1-4)GlcNAc
# How it was run: as §1
# [29] = molecular target: Neu5Ac(a2-6)Gal(b1-4)GlcNAc(b1-2)Man(a1-3)[Neu5Ac(a2-6)Gal(b1-4)GlcNAc(b1-2)Man(a1-6)]Man(b1-4)GlcNAc(b1-4)GlcNAc
# How it was run: as §1
# [30] = molecular target: Neu5Gc(a2-6)Gal(b1-4)GlcNAc
# How it was run: as §1
binder,measurement,setting,value
"CV-2L (Chromobacterium violaceum), Q7NX84 (protein) MAQQGVFTLPARINFGVTVLVNSAATQHVEIFVDNEPRAAFSGVGTGDNNLGTKVINSGSGNVRVQITANGRQSDLVSSQLVLANKLNLAVVGSEDGTDMDYNDSIVILNWPLG",glycan array binding signal (z-score),Fuc(a1-2)Gal(b1-3)GalNAc,0.156
same,glycan array binding signal (z-score),Fuc(a1-2)Gal(b1-4)Glc6S,4.43
same,glycan array binding signal (z-score),Fuc(a1-2)Gal(b1-4)GlcNAc,5.39
same,glycan array binding signal (z-score),[1],5.17
same,glycan array binding signal (z-score),[2],5.68
same,glycan array binding signal (z-score),[3],5.57
same,glycan array binding signal (z-score),[4],5.71
same,glycan array binding signal (z-score),[5],5.42
same,glycan array binding signal (z-score),[6],0.928
same,glycan array binding signal (z-score),[7],4.37
same,glycan array binding signal (z-score),[8],-0.292
same,glycan array binding signal (z-score),[9],-0.257
same,glycan array binding signal (z-score),[10],-0.019
same,glycan array binding signal (z-score),[11],-0.294
same,glycan array binding signal (z-score),[12],-0.2
same,glycan array binding signal (z-score),Fuc(a1-3)GlcNAc,1.49
same,glycan array binding signal (z-score),[13],-0.252
same,glycan array binding signal (z-score),[14],-0.341
same,glycan array binding signal (z-score),[15],-0.319
same,glycan array binding signal (z-score),Gal(a1-6)Glc,-0.347
same,glycan array binding signal (z-score),Gal(b1-3)GalNAc,-0.341
same,glycan array binding signal (z-score),[16],-0.304
same,glycan array binding signal (z-score),[17],0.831
same,glycan array binding signal (z-score),[18],-0.275
same,glycan array binding signal (z-score),[19],-0.334
same,glycan array binding signal (z-score),[20],-0.307
same,glycan array binding signal (z-score),[21],-0.316
same,glycan array binding signal (z-score),[22],-0.343
same,glycan array binding signal (z-score),[23],-0.342
same,glycan array binding signal (z-score),Gal4S(b1-4)GlcNAc,-0.355
same,glycan array binding signal (z-score),[24],-0.306
same,glycan array binding signal (z-score),[25],-0.338
same,glycan array binding signal (z-score),[26],-0.342
same,glycan array binding signal (z-score),Kdn(a2-3)Gal(b1-4)GlcNAc,-0.31
same,glycan array binding signal (z-score),[27],-0.337
same,glycan array binding signal (z-score),[28],-0.308
same,glycan array binding signal (z-score),[29],-0.336
same,glycan array binding signal (z-score),[30],-0.326
